Laboratory results from PubChem BioAssay (Tox21).
Where “and” joins values, the source holds several entries; their conditions need not be identical. Equal values may be shown once. Records with an inconclusive call do not appear. Entries that show only a call come without a potency. Where a structure was tested more than once in an assay, its records may differ in their call. Calls of active or inactive are those of the source. Unless noted, calls follow the shape of the dose curve; as a rule, active = well fitted curve in the direction sought with a large enough effect in the repeat runs; inconclusive = weak or mixed curves; inactive = no such curve, though single readings can be large; an effect the other way counts as inactive or inconclusive.

Tests used:
[1] = qHTS assay to identify aromatase inhibitors - cell viability counter screen (AID 743084);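 also: cells stimulated with testosterone during compound exposure; nearly all actives have a fitted effect of over 55% in size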; also: potency is read from the fitted curve at half-maximal effect
[2] = target: Aryl hydrocarbon receptor (Homo sapiens) (UniProt P35869); assay: qHTS assay to identify small molecule that activate the aryl hydrocarbon receptor (AhR) signaling pathway (AID 743085); also: nearly all actives have a fitted effect of over 15% in size; also: potency is read from the fitted curve at half-maximal effect;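 as to activation: HG2L7.5c1 human HepG2 liver cells with stably integrated DRE-driven firefly reporter; series mostly up to about 70 µM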
Aryl hydrocarbon receptor (Homo sapiens), sequence (P35869 whole entry, looked up): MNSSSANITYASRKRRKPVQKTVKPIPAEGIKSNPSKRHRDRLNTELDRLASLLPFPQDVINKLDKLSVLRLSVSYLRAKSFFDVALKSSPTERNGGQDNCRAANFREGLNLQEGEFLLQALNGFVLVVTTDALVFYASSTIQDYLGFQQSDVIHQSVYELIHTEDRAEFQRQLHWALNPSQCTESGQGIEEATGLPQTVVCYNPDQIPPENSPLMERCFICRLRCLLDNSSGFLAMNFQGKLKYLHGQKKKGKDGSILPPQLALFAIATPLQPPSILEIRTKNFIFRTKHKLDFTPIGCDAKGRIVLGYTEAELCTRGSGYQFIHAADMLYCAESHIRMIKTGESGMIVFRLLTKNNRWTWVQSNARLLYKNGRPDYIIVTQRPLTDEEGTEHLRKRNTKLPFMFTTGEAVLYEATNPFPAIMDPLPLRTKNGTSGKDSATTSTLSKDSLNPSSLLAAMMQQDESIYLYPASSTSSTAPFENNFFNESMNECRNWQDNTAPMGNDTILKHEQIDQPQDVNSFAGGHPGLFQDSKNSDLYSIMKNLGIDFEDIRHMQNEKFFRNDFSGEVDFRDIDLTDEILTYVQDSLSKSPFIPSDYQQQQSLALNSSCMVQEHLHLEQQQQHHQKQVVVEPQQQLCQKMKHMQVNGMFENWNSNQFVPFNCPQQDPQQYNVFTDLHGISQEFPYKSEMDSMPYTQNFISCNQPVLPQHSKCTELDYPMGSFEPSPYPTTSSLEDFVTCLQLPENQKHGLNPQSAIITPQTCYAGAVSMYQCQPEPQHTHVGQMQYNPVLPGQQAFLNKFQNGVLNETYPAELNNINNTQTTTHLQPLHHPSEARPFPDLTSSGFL
Procedure, shortened: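 Luminescence read-out: ONE-Glo reagent, 30 min at room temperature, in HG2L7.5c1 HepG2 reporter cells treated 24 h at 37C. Viability was measured beforehand by CellTiter-Fluor fluorescence after 30 min at 37C.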

[3] = qHTS assay to identify small molecule that activate the aryl hydrocarbon receptor (AhR) signaling pathway - cell viability counter screen (AID 743086); also: nearly all actives have a fitted effect of over 45% in size; also: potency is read from the fitted curve at half-maximal effect
Procedure, shortened: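 HepG2-AhR-luc (HG2L7.5c1) cells, 4000/well, treated 24 h at 37 C with compound; viability measured as CellTiter-Fluor fluorescence after 30 min in the same wells as the luciferase read.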

[4] = qHTS assay for small molecule agonists of the antioxidant response element (ARE) signaling pathway - cell viability counter screen (AID 743203; calls by dose curve; also: nearly all actives have a fitted effect of over 55% in size; also: potency is read from the fitted curve at half-maximal effect)
Procedure, shortened: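 Cells (ARE-bla HepG2, 2,000/well) receive DMSO-dissolved compounds after a 5 hrs rest. Plates incubate 16 hrs at 37C/5% CO2. CellTiter-Glo luminescence is then recorded after 30 min at room temperature.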

[5] = qHTS assay for small molecule activators of the heat shock response signaling pathway - cell viability counter screen (AID 743209); also: nearly all actives have a fitted effect of over 50% in size; also: potency is read from the fitted curve at half-maximal effect
Procedure, shortened: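 Quantitative HTS format, Tox21 10K library. HeLa cells carrying an HSE-driven beta-lactamase reporter were treated 5 h at 37 C, then assessed for viability by CellTiter-Glo luminescence.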

[6] = qHTS assay to identify small molecule agonists of the peroxisome proliferator-activated receptor delta (PPARd) signaling pathway - cell viability counter screen (AID 743211); also: nearly all actives have a fitted effect of over 55% in size; also: potency is read from the fitted curve at half-maximal effect
Procedure, shortened: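 Read-out: CellTiter-Glo luminescence, 30 min RT, measured in the same wells as the beta-lactamase reporter. Cells: GeneBLAzer PPAR delta UAS-bla HEK293H, 3000 cells/well, compound exposure 17 h at 37C.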

[7] = qHTS assay to identify small molecule antagonists of the peroxisome proliferator-activated receptor delta (PPARd) signaling pathway - cell viability counter screen (AID 743213); also: nearly all actives have a fitted effect of over 50% in size; also: potency is read from the fitted curve at half-maximal effect
Procedure, shortened: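 Luminescence from CellTiter-Glo, added after the bla read and incubated 30 min at room temperature, gives viability of HEK293H PPARd-bla cells exposed to compounds for 17 h at 37 C with 300 nM L165041.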

[8] = qHTS assay to identify small molecule agonists of the farnesoid-X-receptor (FXR) signaling pathway - cell viability counter screen (AID 743218); also: nearly all actives have a fitted effect of over 45% in size; also: potency is read from the fitted curve at half-maximal effect
Procedure, shortened: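 In GeneBLAzer FXR-UAS-bla HEK 293T cells, compounds act for 16 h at 37 C. Cell viability is then scored in the reporter wells by CellTiter-Glo, 30 min at RT, luminescence.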

[9] = qHTS assay to identify small molecule antagonists of the farnesoid-X-receptor (FXR) signaling pathway - cell viability counter screen (AID 743221; active = well fitted cell-killing curve with a large enough effect in the repeat runs, not every such curve was filed as active; also: nearly all actives have a fitted effect of over 50% in size; also: potency is read from the fitted curve at half-maximal effect)
Procedure, shortened: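 HEK 293T FXR-bla cells, 5 h pre-incubation; compound + CDCA 50 uM final, 16 h, 37 C; beta-lactamase FRET read first, then CellTiter-Glo luminescence, 30 min RT.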

[10] = target: Vitamin D3 receptor (Homo sapiens) (UniProt P11473); assay: qHTS assay to identify small molecule antagonists of the vitamin D receptor (VDR) signaling pathway (AID 743223; active = well fitted inhibition curve with a large enough effect in the signal ratio in the repeat runs, not every such curve was filed as active; the % refers to the signal ratio; also: potency is read from the fitted curve at half-maximal effect)
Vitamin D3 receptor (Homo sapiens), sequence (P11473 whole entry, looked up): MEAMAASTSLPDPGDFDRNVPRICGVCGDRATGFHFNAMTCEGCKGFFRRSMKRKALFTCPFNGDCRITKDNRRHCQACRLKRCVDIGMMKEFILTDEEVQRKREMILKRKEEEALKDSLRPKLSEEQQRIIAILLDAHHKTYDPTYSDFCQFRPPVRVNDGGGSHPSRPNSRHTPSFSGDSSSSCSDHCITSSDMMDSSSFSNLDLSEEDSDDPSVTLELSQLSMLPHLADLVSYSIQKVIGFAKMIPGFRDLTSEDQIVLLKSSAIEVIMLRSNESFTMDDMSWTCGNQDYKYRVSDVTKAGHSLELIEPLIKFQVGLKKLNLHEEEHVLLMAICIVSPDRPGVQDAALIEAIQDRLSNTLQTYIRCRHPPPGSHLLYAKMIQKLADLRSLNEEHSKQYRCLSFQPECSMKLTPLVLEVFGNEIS
Procedure, shortened: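 Beta-lactamase reporter read-out: FRET substrate fluorescence after 2 h at room temperature, following 16 h exposure of VDR-bla cells to test compound plus 3 nM (final) 1alpha,25-dihydroxyvitamin D3 agonist at 37C.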

[11] = target: Peroxisome proliferator-activated receptor gamma (Homo sapiens) (UniProt P37231); assay: qHTS assay to identify small molecule agonists of the peroxisome proliferator-activated receptor gamma (PPARg) signaling pathway (AID 743094; active = well fitted activation curve with a large enough effect in the signal ratio in the repeat runs, not every such curve was filed as active; the % refers to the signal ratio; also: potency is read from the fitted curve at half-maximal effect)
Peroxisome proliferator-activated receptor gamma (Homo sapiens), sequence (P37231 whole entry, looked up): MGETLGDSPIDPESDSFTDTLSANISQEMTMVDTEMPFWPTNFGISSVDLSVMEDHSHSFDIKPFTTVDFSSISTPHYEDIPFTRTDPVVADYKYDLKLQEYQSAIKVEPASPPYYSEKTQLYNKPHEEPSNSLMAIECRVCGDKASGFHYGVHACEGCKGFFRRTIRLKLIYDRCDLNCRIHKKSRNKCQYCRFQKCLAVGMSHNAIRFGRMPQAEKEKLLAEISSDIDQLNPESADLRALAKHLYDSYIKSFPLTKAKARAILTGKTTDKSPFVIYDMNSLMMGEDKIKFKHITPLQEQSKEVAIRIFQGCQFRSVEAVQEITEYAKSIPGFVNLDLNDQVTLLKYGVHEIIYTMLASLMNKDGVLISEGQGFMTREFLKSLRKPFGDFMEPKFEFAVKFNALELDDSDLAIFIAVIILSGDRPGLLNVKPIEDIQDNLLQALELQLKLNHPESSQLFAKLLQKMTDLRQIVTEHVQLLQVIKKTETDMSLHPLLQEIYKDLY
Procedure, shortened: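 Stably transfected HEK293H cells (GeneBLAzer PPARg UAS-bla) were incubated with test substances for 17 h at 37C after a 5 h pre-incubation; beta-lactamase activity was then detected by FRET substrate fluorescence.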

[12] = target: Peroxisome proliferator-activated receptor gamma (Homo sapiens) (UniProt P37231); assay: qHTS assay to identify small molecule antagonists of the peroxisome proliferator-activated receptor gamma (PPARg) signaling pathway (AID 743191; calls by dose curve; also: nearly all actives have a fitted effect of over 30% in size; also: potency is read from the fitted curve at half-maximal effect)
Procedure, shortened: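 GeneBLAzer PPARg UAS-bla HEK293H cells, 5 h post-plating, exposed to compounds 17 h at 37C. LiveBLAzer B/G FRET substrate added for 1 h at room temperature; beta-lactamase reporter read by fluorescence intensity.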

[13] = qHTS assay to identify small molecule antagonists of the peroxisome proliferator-activated receptor gamma (PPARg) signaling pathway - cell viability counter screen (AID 743194); also: nearly all actives have a fitted effect of over 55% in size; also: potency is read from the fitted curve at half-maximal effect
Procedure, shortened: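 Cytotoxicity counter screen in PPARg-bla HEK293H cells, same wells as reporter assay. Compounds plus 50 nM rosiglitazone (final) for 17 h at 37 C, then viability read by CellTiter-Glo luminescence.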

[14] = target: Bile acid receptor (Homo sapiens) (UniProt Q96RI1); assay: qHTS assay to identify small molecule antagonists of the farnesoid-X-receptor (FXR) signaling pathway (AID 743217; active = well fitted inhibition curve with a large enough effect in the signal ratio in the repeat runs, not every such curve was filed as active; the % refers to the signal ratio; also: potency is read from the fitted curve at half-maximal effect)
Bile acid receptor (Homo sapiens), sequence (Q96RI1 whole entry, looked up): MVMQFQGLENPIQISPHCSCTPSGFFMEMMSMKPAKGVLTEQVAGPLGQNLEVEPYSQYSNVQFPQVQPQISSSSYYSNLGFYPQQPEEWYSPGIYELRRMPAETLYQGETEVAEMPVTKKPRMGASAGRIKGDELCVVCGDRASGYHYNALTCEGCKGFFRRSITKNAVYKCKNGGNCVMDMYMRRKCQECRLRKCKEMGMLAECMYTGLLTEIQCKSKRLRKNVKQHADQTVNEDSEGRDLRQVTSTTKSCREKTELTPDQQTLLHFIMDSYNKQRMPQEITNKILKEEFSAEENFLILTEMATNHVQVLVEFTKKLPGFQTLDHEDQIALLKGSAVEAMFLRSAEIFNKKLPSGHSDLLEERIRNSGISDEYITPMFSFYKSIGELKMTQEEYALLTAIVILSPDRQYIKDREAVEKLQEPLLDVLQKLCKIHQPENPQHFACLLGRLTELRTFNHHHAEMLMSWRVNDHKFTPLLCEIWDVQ
Procedure, shortened: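 Beta-lactamase reporter under UAS control in HEK 293T cells; compound exposure 16 h at 37 °C in the presence of chenodeoxycholic acid (50 uM final); signal from B/G FRET substrate after 2 h at room temperature.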

[15] = qHTS assay for small molecule activators of the heat shock response signaling pathway (AID 743210; active = well fitted activation curve with a large enough effect in the signal ratio in the repeat runs, with a control signal flat, not every such curve was filed as active; the % refers to the signal ratio; also: series mostly up to about 63 µM)
Procedure, shortened: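 HSE-bla HeLa cells (beta-lactamase reporter under heat shock response elements), plated overnight, then exposed to compounds 5 h at 37 C; LiveBLAzer B/G FRET substrate added, 2.5 h at room temperature, fluorescence intensity read.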

[16] = target: Peroxisome proliferator-activated receptor delta (Homo sapiens) (UniProt Q03181); assay: qHTS assay to identify small molecule agonists of the peroxisome proliferator-activated receptor delta (PPARd) signaling pathway (AID 743212; calls by dose curve)
Peroxisome proliferator-activated receptor delta (Homo sapiens), sequence (Q03181 whole entry, looked up): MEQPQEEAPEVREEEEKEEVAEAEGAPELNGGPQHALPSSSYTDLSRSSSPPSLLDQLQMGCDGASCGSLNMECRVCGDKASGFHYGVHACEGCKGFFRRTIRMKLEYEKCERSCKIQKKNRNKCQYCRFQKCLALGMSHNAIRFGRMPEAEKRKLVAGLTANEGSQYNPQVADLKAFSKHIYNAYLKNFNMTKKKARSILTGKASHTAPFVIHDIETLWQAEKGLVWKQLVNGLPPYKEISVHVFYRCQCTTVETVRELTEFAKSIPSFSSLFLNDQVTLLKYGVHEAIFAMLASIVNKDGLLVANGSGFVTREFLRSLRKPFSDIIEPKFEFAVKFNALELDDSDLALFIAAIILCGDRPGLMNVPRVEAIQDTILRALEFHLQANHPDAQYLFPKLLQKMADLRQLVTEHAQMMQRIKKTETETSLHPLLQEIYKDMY
Procedure, shortened: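 GeneBLAzer UAS-bla HEK293H cells carrying a PPARδ construct were exposed to compounds at 37 °C. Beta-lactamase activity was read by FRET fluorescence after 2 h at room temperature with LiveBLAzer B/G substrate.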

[17] = target: Bile acid receptor (Homo sapiens) (UniProt Q96RI1); assay: qHTS assay to identify small molecule agonists of the farnesoid-X-receptor (FXR) signaling pathway (AID 743220; active = well fitted activation curve with a large enough effect in the signal ratio in the repeat runs, not every such curve was filed as active; the % refers to the signal ratio)
Procedure, shortened: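 Beta-lactamase reporter under UAS control in GeneBLAzer FXR HEK 293T cells (5000/well) measured with LiveBLAzer FRET substrate after 2 h at room temperature. Compound exposure lasted 16 h at 37C.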

[18] = qHTS assay for small molecule agonists of the antioxidant response element (ARE) signaling pathway (AID 743202; active = well fitted activation curve with a large enough effect in the signal ratio in the repeat runs, not every such curve was filed as active; the % refers to the signal ratio; also: potency is read from the fitted curve at half-maximal effect)
Procedure, shortened: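 ARE-bla HepG2 cells (beta-lactamase reporter under the antioxidant response element), plated 5 hours, then exposed to compounds 16 hours at 37 C. LiveBLAzer B/G FRET substrate added for 2 hours at room temperature; fluorescence intensity read.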

[19] = target: Vitamin D3 receptor (Homo sapiens) (UniProt P11473); assay: qHTS assay to identify small molecule agonists of the vitamin D receptor (VDR) signaling pathway (AID 743222; calls by dose curve)
Procedure, shortened: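 Agonist activity measured in VDR-bla reporter cells. Exposure 16 h, 37C, 5% CO2; detection by B/G FRET substrate, 2 h RT.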

Structure (SMILES)	Potency [1]	Potency [2]	Potency [3]	Potency [4]	Potency [5]	Potency [6]	Potency [7]	Potency [8]	Potency [9]	Potency [10]	Potency [11]	Potency [12]	Potency [13]	Potency [14]	Potency [15]	Potency [16]	Potency [17]	Potency [18]	Potency [19]
CCCCCCCCCCCC(=O)NCCCN(C)C	54.5 µM (active)	inactive	54.5 µM (active)	43.3 µM (active)	49 µM (active)	21.9 µM (active)	38.9 µM (active)	34.7 µM (active)	49 µM (active)	27.5 µM (active)	–	–	–	–	–	–	–	–	–
CCCCCCCCn1sc(Cl)c(Cl)c1=O	5.45 µM (active)	inactive	–	4.33 µM (active)	–	3.09 µM (active)	3.89 µM (active)	4.36 µM (active)	9.77 µM (active)	–	inactive	49 µM (active)	21.9 µM (active)	43.6 µM (active)	–	–	–	–	–
O=C1c2c(O)ccc(Nc3ccc(CCO)cc3)c2C(=O)c2c([N+](=O)[O-])ccc(O)c21	54.5 µM (active)	6.86 µM (active)	–	–	–	–	inactive	inactive	inactive	–	–	54.9 µM (active)	inactive	inactive	inactive	inactive	inactive	–	–
[O-][n+]1ccccc1SSc1cccc[n+]1[O-]	0.188 µM (active)	inactive	–	–	–	0.13 µM (active)	0.206 µM (active)	0.326 µM (active)	0.206 µM (active)	–	0.674 µM (active)	–	inactive	–	–	inactive	–	3.66 µM (active)	–
CCCCCCCCCOC(=O)c1ccc(O)cc1	30.2 µM (active)	inactive	inactive	60.3 µM (active)	24.2 µM (active)	27.1 µM (active)	24.2 µM (active)	48.3 µM (active)	43 µM (active)	–	–	–	–	–	–	–	–	–	–
CCN(CC)CCCC(C)Nc1c2ccc(Cl)cc2nc2ccc(OC)cc12 (centres undefined)	inactive	9.44 µM (active)	inactive	7.5 µM (active)	inactive	–	29.8 µM (active)	13.3 µM (active)	26.6 µM (active)	–	–	–	–	–	–	–	–	–	–
CCN(C(=O)c1cc(C)cc(OC[C@H](C)Nc2ccncc2)c1)C(C)C	inactive	inactive	–	inactive	inactive	inactive	inactive	inactive	inactive	–	–	–	inactive	–	–	–	inactive	–	–
CC(C)(C)c1ccc(C(=O)O)cc1	inactive	–	inactive	inactive	inactive	inactive	inactive	inactive	inactive	–	–	–	inactive	inactive	inactive	–	inactive	inactive	inactive
[Cl][Au]([Cl])[Cl]	27.3 µM (active)	inactive	–	0.77 µM (active)	–	3.09 µM (active)	9.77 µM (active)	2.75 µM (active)	3.47 µM (active)	–	–	–	–	–	–	–	–	–	–
CNc1ccc(O)cc1	19.3 µM (active)	61 µM (active)	–	–	–	38.8 µM (active)	43.6 µM (active)	–	inactive	–	–	–	43.6 µM (active)	–	–	–	–	–	–
COc1cc(-c2ccc(N=C=O)c(OC)c2)ccc1N=C=O	inactive	–	inactive	inactive	inactive	inactive	inactive	–	inactive	inactive	inactive	–	inactive	inactive	inactive	inactive	inactive	–	inactive
CCOC(=O)O[C@H](C)OC(=O)c1ccc2c(c1)cc(C(=O)NC1CCN(C(C)C)CC1)n2Cc1cc(-c2ccc(Cl)s2)on1	18.1 µM (active)	inactive	–	22.7 µM (active)	22.9 µM (active)	8.14 µM (active)	18.2 µM (active)	16.2 µM (active)	45.8 µM (active)	16.2 µM (active)	–	–	10.2 µM (active)	–	–	–	–	–	–
Cc1onc(-c2ccccc2Cl)c1C(=O)N[C@@H]1C(=O)N2[C@@H]1SC(C)(C)[C@@H]2C(=O)O	inactive	–	inactive	inactive	inactive	–	inactive	inactive	inactive	inactive	inactive	inactive	inactive	inactive	inactive	–	inactive	–	inactive
CCCCCCCCCCCCCCCCCC[N+](C)(C)Cc1ccccc1	49 µM (active)	inactive	–	19.5 µM (active)	27.8 µM (active)	11.1 µM (active)	13.9 µM (active)	19.7 µM (active)	27.8 µM (active)	22.1 µM (active)	–	–	44.1 µM (active)	–	–	–	–	–	–
CC(NN)c1ccccc1 (centres undefined)	inactive	–	inactive	inactive	inactive	inactive	inactive	inactive	inactive	inactive	inactive	inactive	inactive	–	inactive	–	–	inactive	–
Clc1ccccc1C(c1ccccc1)(c1ccccc1)n1ccnc1	inactive	–	inactive and 54.5 µM (active)	30.6 µM (active)	–	54.9 µM (active)	inactive	54.9 µM (active)	–	inactive	–	–	24.5 µM (active)	–	–	–	–	–	inactive
